Shown are actives, neighbours in structure and some others; about 28% of the full set was active somewhere.
CYP2C9 inh – inhibitors of human CYP2C9; CYP2C9 Supersomes, luciferin-H conversion, luminescence; hit rate 20% among 96,000; inhibition, % at 5 µM; P11712;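 active means blocking of liver enzyme CYP2C9 beyond about 50% at 5 µM, limit read from the data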
Target sequence (P11712 whole entry, looked up): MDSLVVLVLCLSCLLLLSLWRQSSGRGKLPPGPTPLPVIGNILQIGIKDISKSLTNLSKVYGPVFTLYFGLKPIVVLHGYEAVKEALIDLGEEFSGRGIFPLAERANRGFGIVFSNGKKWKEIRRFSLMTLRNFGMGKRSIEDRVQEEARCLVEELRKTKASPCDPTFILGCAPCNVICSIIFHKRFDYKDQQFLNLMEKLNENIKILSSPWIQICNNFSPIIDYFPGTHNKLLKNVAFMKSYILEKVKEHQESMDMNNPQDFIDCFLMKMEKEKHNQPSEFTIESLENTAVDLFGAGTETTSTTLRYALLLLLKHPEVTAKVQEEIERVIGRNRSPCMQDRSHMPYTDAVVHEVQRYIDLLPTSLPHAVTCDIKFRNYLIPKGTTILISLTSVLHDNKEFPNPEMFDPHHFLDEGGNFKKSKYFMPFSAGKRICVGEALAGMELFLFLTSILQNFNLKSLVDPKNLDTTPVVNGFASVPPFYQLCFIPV
CYP2C9 activ – CYP2C9 (human) activation; P11712; recombinant CYP2C9, luciferin-H conversion, luminescence; active compounds read high; factor 1 = untreated enzyme, 0 = blocked; activation factor at 5 µM; hit rate 1.4% among 96,000; AID 1024;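 active means activation factor of 2 or more for CYP2C9 at a 5 µM dose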;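 further: 0 = sulfaphenazole-blocked wells and 1 = vehicle-only wells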
Pyk2 oligo antag – Pyk2 (human) oligomerization antagonism. Q14289. z-score (the deposit names both 25 µM and 10 µM). Q293 cells, Pyk2 FERM NanoBiT luminescence; active compounds read low. hit rate 0.83% among 99,000;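 active means Z-score of -3 or lower, scaled per plate to the spread of control and sample wells; inactive means z-score above -3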;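 further: negative z-score means lost luminescence so less FERM oligomerization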
CYP2C19 act – increases human CYP2C19 enzyme activity; recombinant CYP2C19, luciferin-H EGE luminescence; active compounds read high; 0 = fully inhibited enzyme, 1 = untreated enzyme; activation factor at 5 µM; 96,000 tested, under 10 active; AID 1025;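 active means activation factor of at least 2 at 5 µM in the primary screen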;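 further: 0 = wells with 2.5 mM tranylcypromine and 1 = vehicle-only wells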
CYP2C19 inh – inhibitors of human CYP2C19; inhibition, % at 5 µM; hit rate 21% among 96,000; AID 778; CYP2C19 Supersomes, luciferin-H EGE luminescence, 30 min; P33261;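 active means CYP2C19 inhibition above a set limit at 5 µM in the primary screen, cut at about 50% in these data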;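 further: plate controls were negative control wells for no effect and 2.5 mM tranylcypromine positive control for full effect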
Starred values were filed as active, the others as inactive; . = no result shown.

SMILES	CYP2C9 inh	CYP2C9 activ	Pyk2 oligo antag	CYP2C19 act	CYP2C19 inh
CC(C)CC(=O)Nc1ccc(S(=O)(=O)NCc2ccco2)cc1	45.6	0.5	3.24	1.1	-6.7
CSc1nnc(-c2ccc(S(=O)(=O)N3CCCC3)cc2)n1C	-5.5	1.1	0.1	0.8	15.6
CCCN(CCC)c1ncnc2c1cnn2-c1ccc(OC)cc1	7.8	0.9	-1.34	0.9	10.5
CCN1CCN(C(=O)c2ccccc2N(Cc2ccccc2)S(=O)(=O)c2ccc(C)cc2)CC1	33.1	0.7	0.88	0.3	71.6*
CCCCNC(=O)c1cn(-c2ccc(OCC)cc2)c(=O)c2cc(OC)c(OC)cc12	37.8	0.6	-0.53	0.9	6.0
Cc1cccc(OCCc2nnc(N)s2)c1C	-5.3	1.1	2.02	1	-1.4
CC(=O)Nc1ccc(Sc2ncccc2C(=O)Nc2ccc(F)cc2)cn1	13.9	0.9	-0.43	1	-4.3
COc1ccc(OCC(=O)NCCCN2CCOCC2)cc1	.	.	-1.04	.	.
CCOC(=O)C1CCN(S(=O)(=O)c2ccc(OC)c(Cl)c2Cl)CC1	-23.0	1.2	-1.04	1.1	-13.6
CCOC(=O)Cc1csc(NC(=O)c2cc3c(s2)CCCC3)n1	63.6*	0.4	-0.22	0.7	26.7
O=C(NCCCCNC(=O)c1c(F)c(F)c(F)c(F)c1F)c1c(F)c(F)c(F)c(F)c1F	1.2	1	0.54	1.2	-18.7
Cc1ccc(N2C(=O)CC(Nc3ccccc3)C2=O)cc1 (stereo unspecified)	9.1	0.9	0.3	0.5	53.4*
Cc1cccc(N(CC(=O)N/N=C/c2cc([N+](=O)[O-])ccc2Cl)S(C)(=O)=O)c1C	33.1	0.7	-0.64	0.5	52.8*
CCOC(CNC(=O)CCc1c(C)nc2ncnn2c1C)OCC	-17.6	1.2	-0.88	1.1	-8.7
CSc1nnc2c(n1)OC(C)N(C(=O)c1ccccc1)c1ccccc1-2 (stereo unspecified)	53.9*	0.5	-0.04	0.8	23.8
Cc1onc(-c2c(F)cccc2Cl)c1C(=O)NC1CCSC1=O (stereo unspecified)	64.8*	0.4	1.47	0.2	81.5*
CCc1ccc(NC(=O)COC(=O)C2(c3ccc(Cl)cc3)CCCC2)cc1	.	.	-2.33	.	.
Cc1cc(NC(=O)c2sccc2C)n(-c2cccc(Cl)c2)n1	51.5*	0.5	-0.93	0	96.1*
O=C(Nc1cccc2ccccc12)c1ccc(Br)o1	5.1	0.9	-0.02	0.8	23.7
CCOC(=O)c1csc(NC(=O)CSc2nnnn2-c2ccc(OCC)cc2)n1	-14.5	1.1	1.05	1	-4.2
CN(Cc1ccccc1)Cc1nc2c(c(=O)n(C)c(=O)n2C)n1Cc1ccccc1Cl	81.2*	0.2	-0.03	0.7	25.5
N#Cc1c(NC(=O)CSc2nnc(-c3ccccc3)o2)sc2c1CCCC2	39.2	0.6	-0.66	0.8	17.3
CN(C)S(=O)(=O)N1CCN(c2cc(Cl)ccc2Cl)CC1	68.0*	0.3	-0.5	0.1	90.8*
COc1ccc(Cn2nnnc2C(c2ccc(F)cc2)N2CCN(C3CCCC3)CC2)cc1 (stereo unspecified)	35.9	0.6	0.14	0.1	88.2*
Cc1ccccc1-c1nc(CS(=O)(=O)CC(=O)N(C)C2CCCCC2)c(C)o1	46.0	0.5	.	0.1	86.5*
SMILES	CYP2C9 inh	CYP2C9 activ	Pyk2 oligo antag	CYP2C19 act	CYP2C19 inh
COC(=O)c1cc(F)c(-n2cncn2)c(F)c1	9.4	0.9	0.73	0.3	70.0*
COc1ccc(NS(=O)(=O)c2ccc3c(c2)CCC(=O)N3)c(OC)c1	14.0	0.9	1.08	0.8	21.5
Cc1cc(NS(=O)(=O)c2ccc(NC(=O)C(c3ccccc3)c3ccccc3)cc2)no1	64.5*	0.4	-0.3	0.9	12.5
CC1CCN(Cc2csc(N)n2)CC1	-0.2	1	0.08	1.3	-26.9
CCOc1ccc(C(=O)OCC(=O)Nc2cc(C)on2)cc1OCC	13.4	0.9	-0.16	0.8	17.0
Cc1cc(NC(=O)CNC(=O)C2CCCCC2)no1	-1.0	1	0.04	0.9	6.5
Cn1c(NC(=O)c2cccs2)c(-c2cccs2)c(=O)c2ccccc21	66.8*	0.3	-0.52	1	3.8
CC(C)NC(=O)c1ccccc1NC(=O)C1CCCO1 (stereo unspecified)	26.4	0.7	3.07	1	3.8
CN1CCN(C(=S)NCCc2ccccc2)CC1	-3.7	1	1.39	0.4	63.8*
C=CCC1(O)C(=O)N2C(=C1C(=O)N1CCOCC1)c1ccccc1CC2(C)C (stereo unspecified)	10.7	0.9	-0.31	0.9	5.2
Cc1cc(S(=O)(=O)Nc2ccc3ccccc3c2)c(C)s1	64.0*	0.4	-2.87	0.1	93.4*
CCC1CCCCN1C(=O)CCCOc1ccccc1 (stereo unspecified)	9.1	0.9	-0.32	0.5	50.1*
Nn1c(=O)c2ccccc2n2c(SCc3ccc(C(F)(F)F)cc3)nnc12	50.1*	0.5	-0.08	0.6	42.3
Cc1c(Br)c([N+](=O)[O-])nn1CC(=O)N1CCCc2ccccc21	37.6	0.6	-0.65	0.9	12.9
CCCCn1c(SCC(=O)Nc2cccc(C)n2)nnc1-c1ccco1	96.5*	0	-0.5	0.1	86.8*
O=C(NCc1ccc2c(c1)OCO2)C1CCN(c2ccc(S(=O)(=O)N3CCCC3)cc2)CC1	62.7*	0.4	1.37	0.7	26.0
Cc1cccc(NC(=O)CSc2nnnn2C)n1	-17.7	1.2	0.08	1.1	-11.1
COc1ccccc1C(=O)NCC(=O)Nc1ccccc1	9.4	0.9	0.29	0.5	51.2*
CCOc1ccc(S(=O)(=O)N2Cc3ccccc3CC2C(=O)NCCCn2ccnc2)cc1 (stereo unspecified)	96.7*	0	0.25	0	99.7*
Cc1ccc2nc(NC(=O)C(NS(=O)(=O)c3cccc4nsnc34)C(C)C)sc2c1 (stereo unspecified)	76.6*	0.2	.	0.8	22.7
CCOC(=O)c1cccc(NC(=O)CSc2nnc(-c3ccoc3C)n2CC)c1	70.0*	0.3	-0.22	0.6	43.1
COc1ccc(NS(=O)(=O)c2ccc(N3C(=O)CCC3=O)cc2)cc1	70.3*	0.3	1.17	0.1	85.5*
Cc1ccc2occ(C3N[C@H](C(=O)O)CS3)c(=O)c2c1 (stereo partly specified)	20.3	0.8	-1.98	0.9	7.1
N#Cc1c(NC(=O)c2ccccc2)sc2c1CCCCC2	.	.	0.48	.	.
CCN1CCCC1CNC(=O)C1c2cc(OC)c(OC)cc2C(=O)N(C)C1c1cccnc1 (stereo unspecified)	-0.7	1	-0.18	1.1	-8.6
CCc1cc(C=C(Cl)Cl)oc(=O)c1C	24.1	0.8	1.33	0.2	83.1*
CCOc1ccc(Cc2nc(C)c(CC(=O)N3CCOCC3)c(=O)[nH]2)cc1	-15.3	1.2	0.23	1	0.1

Source: PubChem BioAssay
